# Source: ChEMBL document CHEMBL4513216, “Probing the Open Global Health Chemical Diversity Library for Multistage-Active Starting Points for Next-Generation Antimalarials” (ACS Infect Dis, 2020)
# Among all 69,000 compounds or so, about 8,600 (12%) showed an effect of 50% or more. The list comes from a sample in which strong results are over-represented; it also holds similar structures and randomly drawn compounds.
# Test system: Plasmodium berghei
# Experiment: Screen against P. berghei liver stage (PbLuc), transformed with Luciferase, at 10uM
# Format: functional, HepG2
# Details: tested at 10 uM
row,SMILES,INHIBITION [%]
1,O=S(=O)(c1ccccc1)N1CCOCC(Cc2cccnc2)C1 (stereo unspecified),9.05
2,COc1ccc(C)cc1C(C)NC(=O)Cn1ccc(=O)n(C)c1=O (stereo unspecified),-25.9
3,CC(C)(C)CN1CC(COc2ccccc2)Oc2ccncc2S1(=O)=O (stereo unspecified),59.3
4,COc1ccc2c(c1)nc1n2[C@@H](CNCc2ncccc2C)COC1,51
5,N#Cc1ccc(NCC(O)c2ccco2)c(C(F)(F)F)c1 (stereo unspecified),25.7
6,Cc1nc2c(c(NCCc3nc(C)c(Cl)s3)n1)CCNCC2,18.5
7,N#Cc1cccc(CN2C(=O)C3(CCNCC3)Nc3ccccc32)c1,25.5
8,Cn1nccc1C(=O)N1CCOC(Cc2ccc(Cl)cc2)C1 (stereo unspecified),0.301
9,O=C(O)c1cc(-c2cccs2)nc2c(Br)cnn12,15.9
10,Cc1nc(-c2ccco2)ccc1C(=O)NCCCN1CCOCC1,24.3
11,CCOCC(O)CN1CCN(C(=O)c2cccc(OC)c2)CC1 (stereo unspecified),-33.7
12,Cc1cc(C)n(C2CCN(S(=O)(=O)N3CCC(C)CC3)CC2)n1,19.3
13,CC[C@@H]1N(Cc2nccs2)CCC[C@]12CCC(=O)N2CCOC,16.4
14,CC(C)C(c1cccnc1)N(C)C(=O)Cc1c(F)cccc1F (stereo unspecified),41.8
15,CC1NC(=O)COC12CCN(C(=O)Cc1ccsc1)CC2 (stereo unspecified),-28.6
16,CC(NC1(CNC(=O)CC(C)(C)C)CCOCC1)c1ccccc1 (stereo unspecified),-6.75
17,O=C1COc2cc(C(=O)NCc3ccc(Cl)s3)ccc2N1,16.8
18,CCOc1ncccc1CNC(=O)Nc1ccccc1,31.3
19,O=C(CC1CCCC1)N1CCC(c2cc3ncccc3c(O)n2)CC1,-2.11
20,Cc1nccn1C1CCCN(C(=O)c2ccc3c(c2)OCCCO3)C1 (stereo unspecified),47
21,O=C(O)c1cc(C=Cc2cccc3ccccc23)ncn1,8.05
22,CN(C)C[C@@H]1CN(C2CCN(c3ccccc3Cl)CC2)C[C@@H]1CO,22.3
23,COc1coc(CN2CCCC(CCc3ccc(F)cc3)C2)cc1=O (stereo unspecified),73.5
24,CCOC(=O)NC1CCCN(Cc2ccc(-n3cncn3)c(C)c2)C1 (stereo unspecified),-1.35

row,SMILES,INHIBITION [%]
1,CC(C)N(C)C(=O)C1CCN(Cc2cc3c(cc2O)CCC3)CC1,33.6
2,CC(C)CS(=O)(=O)CC(=O)NC(C)c1nnc2n1CCC2 (stereo unspecified),31.3
3,Cc1cc(NC(C)c2csc(C)n2)n2nc(C)c(C)c2n1 (stereo unspecified),25.4
4,CNC(=O)NC(=O)C(C)N1CCN(c2ccc(C#N)cc2F)CC1 (stereo unspecified),11.8
5,O=C(COCc1ccco1)Nc1cc(C(F)(F)F)c[nH]c1=O,19.6
6,O=C(NCc1cc[nH]n1)N1CCC(Oc2ccccc2Cl)CC1,50.2
7,O=C(c1cccnc1)N1CCCC(c2ncncc2-c2ccncc2)C1 (stereo unspecified),44.8
8,COc1c(NS(=O)(=O)c2ccc(C)c(C)c2)c(C)nn1C,51.1
9,Cc1noc(C)c1CN1C[C@H](OCc2ccncc2)[C@H]2OCCC[C@H]21,-10.3
10,N#Cc1ccnc(SCC2CN=C(N3CCOCC3)S2)c1 (stereo unspecified),52.6
11,CC(=O)N1C[C@@H](c2ccsc2)[C@@H]2CN(CC3CCCCC3)CC[C@@H]21,30.8
12,N#Cc1c(N)nc2c(c1C1CCOC1)CCc1cc(O)ccc1-2 (stereo unspecified),-3.12
13,CC(C)=CCN1C(=O)[C@@H]2CC[C@H]1CN(C(=O)CCc1nnc(Cl)[nH]1)C2,-15.3
14,CSc1ccccc1C(=O)NCc1cc2n(n1)CCCN(CC(C)C)C2,38.2
15,CN1CCCc2cc(CNC(=O)c3cc[n+]([O-])cc3)ccc21,53.9
16,CC(c1nc(C2CC2)no1)N1CCN(CCCN2CCCC2=O)CC1 (stereo unspecified),-2.53
17,Cc1ncccc1CNCC1COC2(CCCCC2)O1 (stereo unspecified),74.9
18,Cn1cc(C2CCCN2C(=O)CCCc2cccs2)cn1 (stereo unspecified),9.14
19,Cc1noc([C@@H]2C[C@@H]3CCN(CC4CC4)C[C@H]3O2)n1,-6.39
20,COCC(=O)NCC1Cn2nnc(-c3ccncc3)c2CO1 (stereo unspecified),-4.02
21,Cn1ccc(C(=O)N2CCN(c3ncccn3)CC2)cc1=O,31.3
22,CC(C)c1cc(C(=O)N2CCC3(CCc4ccccc4C(=O)N3)C2)no1 (stereo unspecified),2.415
23,CNc1nc(CNC(=O)Nc2cccc(-n3ccc(C)n3)c2)cs1,7.42
24,c1cnnc(N2CCCC(NCc3nc(-c4cccs4)no3)C2)c1 (stereo unspecified),60.3

row,SMILES,INHIBITION [%]
1,Cc1noc(C)c1C(=O)NCc1ccc(N2CCCCCC2)nc1,25.6
2,O=C1NCCN1C1CCN(CC(O)c2ccccc2F)CC1 (stereo unspecified),0.45
3,Cc1ccc(-c2noc(CCC(=O)NC(C)Cn3cccn3)n2)cc1 (stereo unspecified),22.6
4,CC(=O)c1cccc(NC(=O)NCCOCC2CC2)c1,-35.9
5,CC(C)CN1C(=O)C2(CCN(Cc3ccsc3)C2)c2ccccc21 (stereo unspecified),32.2
6,COCCN(Cc1sccc1C)Cc1nccn1CCOC,16.9
7,Cc1ccnn1CC(=O)N1CCN(C2CCc3ccccc3C2)CC1 (stereo unspecified),10.7
8,COc1cc(Br)cc(CNC2CCCNC2=O)c1O (stereo unspecified),60
9,COCc1nc(C(=O)N2CCCC2c2cc(C)no2)cs1 (stereo unspecified),-3.2
10,c1nc2c(c(NC3CCc4ncnn4C3)n1)CCC2 (stereo unspecified),76.7
11,CCOc1ccc(S(=O)(=O)NCc2cccnc2N(C)C)cc1,67.5
12,COCCNC(=O)Cn1cc(OCc2ccc(F)cc2)c(=O)cc1C,25.8
13,COCCN1C[C@@H]2CC[C@H]1CN(C(=O)CCc1n[nH]c(C)c1C)C2,-4.92
14,Cc1ccsc1CN1CCC2(CC1)CC(OCc1cccnc1)CO2 (stereo unspecified),26
15,Cc1sc(NC(=O)CCC(=O)O)c(C(N)=O)c1-c1ccc(Cl)cc1Cl,41.6
16,CC(=O)N[C@@H]1CN(C(=O)c2ccc[nH]2)C[C@H]1c1ccc(C)o1,45.1
17,Cc1cc(CN(C)CCN(C)c2ccccc2)no1,82.4
18,Cc1nn(C2CCS(=O)(=O)C2)c(O)c1Cc1ccccc1 (stereo unspecified),36.9
19,Cc1occc1C(=O)N1CCc2c(COCC3CC3)cncc2C1,27.9
20,Cc1nc(C(C)(C)C)sc1C(=O)NCCNc1ncccn1,10
21,CC1=Nc2c(c(=O)[nH]n2C(C)C)C(c2ccc3c(c2)n(C)c(=O)n3C)S1 (stereo unspecified),-39.6
22,CN(C)C(=O)CN1CCCC(CCCc2ccccn2)(C(N)=O)C1 (stereo unspecified),-50.2
23,Brc1cc2c(cc1CN1CCC(N3CCCCC3)CC1)OCCO2,77.9
